Among the data in PubChem BioAssay AID1861 (The Scripps Research Institute Molecular Screening Center, 2009) are inhibition values, retold here.

What is called inhibition is the drop in the measured response relative to a control, in per cent.

Screen size: about 290,000 compounds; about 3,100 (1.1%) were called active. No stated cut-off is given here; in the data, active means inhibition above about 16% (passing the limit was not always enough); inactive means the rest. The sample as a whole holds a higher share of actives than the screen did.

The experiment deals with Neuropeptides B/W receptor type 1 (Homo sapiens) (UniProt P48145). Put plainly: blockers of human neuropeptide B/W receptor 1 – cell-based, fluorescence, single concentration, primary screen (AID 1861).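 Further: cells stimulated with the agonist NPW; 0% = agonist with vehicle and 100% = vehicle without agonist.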 The conditions noted are these: GPR7-expressing cells, fluorescence antagonist assay; at 4.4 µM; active compounds read high.
Sequence of Neuropeptides B/W receptor type 1 (Homo sapiens) (P48145 whole entry, looked up): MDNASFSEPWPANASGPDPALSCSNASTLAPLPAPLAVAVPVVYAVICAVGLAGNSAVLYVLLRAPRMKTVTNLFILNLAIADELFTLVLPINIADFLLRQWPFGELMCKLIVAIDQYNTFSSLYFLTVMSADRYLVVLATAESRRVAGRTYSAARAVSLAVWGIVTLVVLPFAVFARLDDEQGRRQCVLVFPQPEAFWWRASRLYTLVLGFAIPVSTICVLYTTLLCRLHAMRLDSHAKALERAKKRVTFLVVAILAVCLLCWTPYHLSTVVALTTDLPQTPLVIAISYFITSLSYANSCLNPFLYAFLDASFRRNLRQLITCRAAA
With `Cc1ccc(S(=O)(=O)N2CCN(c3ccccc3)CC2)cc1C`, the inhibition was 0.58% (inactive).

As for `C/C(=N\NC(=O)c1cc2c(s1)CCC(C)C2)c1cccnc1` (centres undefined), the inhibition is -6.07% (inactive).

For `COc1ccccc1N(C(=O)Cn1nnc2ccccc21)C(C(=O)NCc1ccco1)c1ccc(C)o1` (centres undefined), the inhibition is 27% (active).

As for `Cc1nn(C)c(Oc2ccccc2)c1[N+](=O)[O-]`, the inhibition is -4.53% (inactive).

In the case of `Cc1ccc(NC(=O)C2CC(c3ccc(F)cc3)=NO2)cc1` (centres undefined), the inhibition is -5.41% (inactive).

Consider `Cc1ccc(C(=O)OCC(=O)NCc2ccc3c(c2)OCO3)s1`, for which the inhibition was -1.76% (inactive).

Take `CCN(CC)CCCNC(=O)c1c(O)c2cc(F)cc3c2n(c1=O)C(C)CC3` (centres undefined): the inhibition was 4.5% (inactive).

On to `CCN(CC)Cc1c(C(=O)OC)nnn1-c1nonc1N`, for which the inhibition was 36.6% (active).

As for `COC(=O)c1ccc(NC(=O)c2ccccc2NS(=O)(=O)c2ccccc2)cc1`, the inhibition was 17.3% (inactive).

Turning to `Cc1ccccc1NC(=S)NC(=O)Cc1ccc(Cl)cc1`, the inhibition is 56.5% (active).

`O=C(Nc1nc(-c2ccncc2)cs1)C1COc2ccccc2O1` (centres undefined): the inhibition was -9.64% (inactive).

In the case of `CCOC(=O)C1=C(C)NC(=S)NC1c1cccs1` (centres undefined), the inhibition was -3.11% (inactive).

In the case of `O=[N+]([O-])c1ccc(NC(=S)N2CCN(c3ccccn3)CC2)cc1`, the inhibition was -5.44% (inactive).

As for `CC(NCc1ccccc1OC1CCCC1)c1ccccc1` (centres undefined), the inhibition is 30.2% (active).

With `COc1ccc(NC(=O)C2C3CCC(O3)C2C(=O)O)cc1OC` (centres undefined), the inhibition is -10.2% (inactive).

For `Cc1ccc(NC(=O)CN2C(=O)NC(C)(c3ccc(Cl)cc3)C2=O)c(Br)c1` (centres undefined), the inhibition was 22.3% (active).

Turning to `O=C(Nc1ccccc1)c1nnsc1S(=O)(=O)c1ccc(Cl)cc1`, the inhibition was 42.6% (active).

Turning to `CC(C)OCCCNc1ncnc2c1[nH]c1ccc(F)cc12`, the inhibition was 26.6% (active).

Take `COc1ccc(N(CC(=O)NCCSCc2cccc(Cl)c2)S(C)(=O)=O)cc1`: the inhibition is -4.13% (inactive).

For `Cc1ccc(Nc2nnc(SCC(=O)c3cc4ccccc4o3)s2)cc1C`, the inhibition was -6.61% (inactive).

In the case of `O=C(Nc1ccccc1C(=O)O)c1ccc(N2C(=O)C3CC=CCC3C2=O)cc1` (centres undefined), the inhibition is -9.35% (inactive).

`COCCN(Cc1cc2cc3c(cc2nc1Cl)OCO3)C(=O)c1cccc(C)c1`: the inhibition is 21.6% (active).

`Nc1nc(NCc2ccccc2)n(-c2ccccc2)n1`: the inhibition is -7.72% (inactive).

Regarding `COc1ccccc1C1C2=C(COC2=O)Nc2cc3c(cc21)OCO3` (centres undefined), the inhibition was 3.72% (inactive).

On to `CC(=O)Nc1ccc(Oc2ccc3c(c2)C(=O)NC3=O)cc1`, for which the inhibition was 7.14% (inactive).

For the compound `Cc1ccc(NS(=O)(=O)c2ccc(-c3ccc(=O)[nH]n3)o2)c(C)c1`, the inhibition is -0.17% (inactive).

`COc1ccccc1CNC(=O)COc1ccc(C)nc1[N+](=O)[O-]`: the inhibition was 25.7% (active).

Consider `CC(=O)NCCC(=O)Nc1nc(-c2ccc3c(c2)OCCO3)cs1`, for which the inhibition is 21.3% (inactive).

As to `COc1cccc(C2CC(c3ccccc3)=NN2S(=O)(=O)c2ccccc2)c1OC` (centres undefined), the inhibition is 19.8% (active).

Regarding `Cc1ccc(-c2nc(SCC(=O)Nc3ccccc3OC(F)F)c3c(C)c(C(=O)O)sc3n2)cc1`, the inhibition is 29.8% (active).

Turning to `O=C(Nc1nc(-c2ccc3c(c2)OCO3)cs1)c1ccncc1`, the inhibition is 31.8% (active).

For `CC(=O)c1ccc(NC(=S)NC(=O)CC(C)C)cc1`, the inhibition was -3.47% (inactive).

For `CC(=O)N1c2ccc(S(=O)(=O)N3CCC(C(=O)NCc4ccc(F)cc4)CC3)cc2CC1C` (centres undefined), the inhibition was -4.2% (inactive).

For the compound `CC1=C/C(=N\OS(=O)(=O)c2ccccc2)C=CC1=O`, the inhibition was -2.03% (inactive).

`COc1ccccc1CN1CCN(C(c2ccccc2)c2ccccc2)CC1`: the inhibition is -16.5% (inactive).

For `CN(c1ccc(C(=O)NCCC2=CCCCC2)cc1)S(C)(=O)=O`, the inhibition is 10.7% (inactive).

`CCOCCCNC(=O)C(NC(=O)CNC(=O)c1ccccc1)c1ccc(OC)cc1` (centres undefined): the inhibition was -6.22% (inactive).

Take `CCCC(=O)Nc1nc2ccc(NC(=O)c3cccnc3)cc2s1`: the inhibition was 3.59% (inactive).

With `COc1ccc(NS(=O)(=O)c2ccc(O)c(C(=O)OCC(=O)NC3CCCCC3)c2)cc1`, the inhibition is -13.8% (inactive).

With `Nc1nnn(CC(=O)N/N=C/c2ccc(O)cc2)n1`, the inhibition was 5.08% (inactive).

As to `CS(=O)(=O)N(CC(O)Cn1c2ccccc2c2ccccc21)c1cccc2ccccc12` (centres undefined), the inhibition was 29% (active).

As to `CCn1c(SCC(=O)Nc2ccc3c(c2)OCCO3)nnc1-c1ccncc1`, the inhibition was -4.19% (inactive).

Regarding `Clc1ccc(-c2cc(-c3ccccn3)on2)c(Cl)c1`, the inhibition is -1.76% (inactive).

Turning to `COc1ccc(N2C(=O)c3ccccc3NC2c2ccc(OC)c(CN3CCOCC3)c2)cc1` (centres undefined), the inhibition is -11.4% (inactive).

For the compound `CC(=O)Nc1ccc(S(=O)(=O)NCC2CCC(C(=O)NCCc3ccccc3)CC2)cc1` (centres undefined), the inhibition was -13.4% (inactive).

On to `COc1cc(OC)c(S(=O)(=O)Nc2ccccc2C(=O)O)cc1S(=O)(=O)Nc1ccccc1C(=O)O`, for which the inhibition is -13.8% (inactive).

For `Cc1ccc(SCc2cc(=O)[nH]c(N3CCCCC3)n2)cc1`, the inhibition is 25.9% (active).

Regarding `COC(=O)Cc1ccc(NC(=S)NCc2ccc(Cl)cc2)cc1`, the inhibition was -7.45% (inactive).

With `O=C(Nc1ccc2ccccc2c1)Nc1ccc2snnc2c1`, the inhibition is 31.3% (active).

Regarding `Cn1c(Nc2ccccc2)cc(=O)n(C)c1=O`, the inhibition is 19.8% (inactive).

Consider `Clc1ccc(N/N=C/c2cccs2)nn1`, for which the inhibition was -9.79% (inactive).

On to `Cc1cc(-c2ccccc2)n2nc(C)c(-c3ccccc3)c2n1`, for which the inhibition was -10.5% (inactive).

Take `COc1ccc(C(=O)CN2C(=O)NC(C)(c3ccc(C)cc3)C2=O)cc1OC` (centres undefined): the inhibition is 22.6% (inactive).

On to `COc1ccc(F)cc1S(=O)(=O)N1CCCCC1`, for which the inhibition is -5.33% (inactive).

Regarding `Cc1cc(C(=O)COC(=O)c2cccs2)c(C)n1-c1c(C)n(C)n(-c2ccccc2)c1=O`, the inhibition was -14.8% (inactive).

Regarding `CCn1c(CC(=O)Nc2ccccc2)nnc1SCC(=O)N1CCOCC1`, the inhibition is -9.92% (inactive).

Take `Cc1cccc(CS(=O)(=O)c2ncc(Cl)c(C(=O)Nc3ccc(F)cc3)n2)c1`: the inhibition was 39.8% (active).

`Cc1ccc2nc(Nc3ccccc3)cc(C)c2c1`: the inhibition is -2.1% (inactive).

As for `O=C(Cn1cnc2ccccc21)Nc1ccccc1-c1ccccc1`, the inhibition is -5.35% (inactive).

On to `CC(C)CN(C(=O)c1cccc(S(=O)(=O)N2CCCCC2)c1)C1CCS(=O)(=O)C1` (centres undefined), for which the inhibition is 3.39% (inactive).

As to `Cn1c(=O)[nH]c(=O)c2c1nc(N(CCO)Cc1ccccc1)n2Cc1ccccc1Cl`, the inhibition was 27.1% (active).

As for `COc1ccc(CN(C)C(=O)Cc2ccsc2)c(OC)c1OC`, the inhibition was 8.02% (inactive).

Turning to `CCOC(=O)C1CN(S(=O)(=O)c2ccc(F)cc2)C1`, the inhibition was -9.92% (inactive).

On to `CC(=O)Nc1ccc(CN2CCC(Oc3ccc(C(=O)N4CCCC4)cc3)CC2)cc1`, for which the inhibition was -2.18% (inactive).

`COCc1ccc(C(=O)NC2CC(C)(C)Cc3c2cnn3-c2ccc(C)cc2)o1` (centres undefined): the inhibition was -0.16% (inactive).

For the compound `COc1ccccc1C(=O)N1C(CC(=O)Nc2ccccc2C)C(=O)NC2CCCCC21` (centres undefined), the inhibition is -5.63% (inactive).

With `Cc1nonc1C1CCCN1C(=O)c1cc(COc2cccc(C(F)(F)F)c2)on1` (centres undefined), the inhibition is -2.6% (inactive).

`O=C(Nc1ccc(Br)cc1F)C1CC(=O)N(C2CCCCC2)C1` (centres undefined): the inhibition was -3.95% (inactive).

On to `O=C1OC(OC(=O)c2ccccc2Br)C(N2CCOCC2)=C1Cl` (centres undefined), for which the inhibition is -8.99% (inactive).

Take `CC1(c2ccc(Cl)cc2)NC(=O)N(CC(=O)c2ccc3c(c2)OCO3)C1=O` (centres undefined): the inhibition is -6.7% (inactive).

In the case of `CS(=O)(=O)c1ccc(Cl)c(NC(=O)Nc2ccccc2)c1`, the inhibition was 4.03% (inactive).

As for `O=C1c2ccccc2S(=O)(=O)N1CC(O)Cn1c2ccccc2c2ccccc21` (centres undefined), the inhibition is 27.4% (inactive).

Regarding `O=C(NC(=O)c1ccccc1)Nc1ccccc1O`, the inhibition was 40.9% (active).

Consider `CC1C(=O)Nc2ccccc2N1C(=O)c1ccc(F)cc1F` (centres undefined), for which the inhibition is -4.79% (inactive).

Take `O=C(COc1ccc(Cl)cc1)N1CCN(c2cccc(C(F)(F)F)c2)CC1`: the inhibition was -8.3% (inactive).

With `O=C(NCCCN1CCOCC1)c1cc(-c2ccccc2F)no1`, the inhibition was -6.4% (inactive).

In the case of `Cc1cc(C)nc(N/N=C/c2ccc([N+](=O)[O-])o2)n1`, the inhibition is -3.49% (inactive).

For `O=C(COC(=O)C1CCCCC1)Nc1ccc([N+](=O)[O-])cc1`, the inhibition is 23.9% (inactive).

For the compound `Cn1nccc1/C=N\NC(=O)c1ccc(Cl)cc1`, the inhibition is -6.59% (inactive).

On to `CCn1cc(C(=O)NCCC(=O)NCCO)c(=O)c2cc3c(cc21)OCO3`, for which the inhibition was -13.5% (inactive).

For `Cc1nn(Cc2ccccc2)c(Cl)c1C(=O)OC1CCOC1=O` (centres undefined), the inhibition is -6.27% (inactive).

`COc1cccc(-c2cc(C(=O)N3CCN(c4ccccc4OC)CC3)no2)c1`: the inhibition is -15.8% (inactive).

`O=c1oc2ccccc2c(CNc2ccccc2)c1[N+](=O)[O-]`: the inhibition was 6.62% (inactive).

As to `Cc1ccc(S(=O)(=O)n2cnc3ccccc32)c(C)c1`, the inhibition was 35.5% (active).

Turning to `O=C(O)c1ccc(OCC2CCCO2)cc1` (centres undefined), the inhibition is -9.77% (inactive).

As to `CCC(=O)NC(Nc1nc2ccc(C)cc2s1)(C(=O)OC)C(F)(F)F` (centres undefined), the inhibition was -6.22% (inactive).

For `CCOCCCN1C(=O)C2C(C(=O)Nc3ccc(OCC)cc3)C3C=CC2(O3)C1C(=O)NC1CCCCC1` (centres undefined), the inhibition is -12.8% (inactive).

Consider `N#CC1=C(SCc2ccc(C#N)cc2)N=C(N)C(c2nc(-c3ccccc3)cs2)C12CCCCC2` (centres undefined), for which the inhibition is 28.4% (active).

For `O=C(Nc1ccc(-c2ccc3nncn3n2)cc1)C1CCCCC1`, the inhibition is -11.2% (inactive).

As to `O=C(CN1CCc2cc3c(cc2C1)OCCCO3)Nc1ccccc1`, the inhibition is -5.17% (inactive).

Turning to `Cc1occc(=O)c1OCc1c(Cl)cccc1Cl`, the inhibition was -7.63% (inactive).

As for `CCOC(=O)c1sc(NC(=O)CSc2nnc(-c3ccco3)o2)c(C(=O)OCC)c1C`, the inhibition was -9.68% (inactive).

Regarding `Cc1cc(S(=O)(=O)c2cc3ccc(O)c(C)c3oc2=O)ccc1F`, the inhibition is -15% (inactive).

Regarding `Cc1ccccc1NC(=O)CCNS(=O)(=O)c1ccc2[nH]c(=O)oc2c1`, the inhibition is -12.7% (inactive).
